Screens from PubChem.
tim10-1 inh = tim10-1 yeast growth inhibition; S. cerevisiae tim10-1 ts strain growth, BacTiter-Glo, 24 h; inhibition, % at 20 µM; 330,000 tested, 2.2% active;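 active = inhibition of at least 40%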;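 note: mutant grown at 25 °C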
TIM10 inh = inhibits growth of TIM10 yeast strain; S. cerevisiae TIM10 strain growth, BacTiter-Glo luminescence, 24 h; inhibition, % at 10 µM; 330,000 tested, 1.4% active;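 active = inhibition of 40% or more at the single tested concentration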;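 note: wild-type TIM10 isogenic control strain grown at permissive 25 °C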
NALP1 inh = blocks the NALP1 inflammasome reconstituted in yeast. S. cerevisiae NALP1/ASC/caspase-1 growth, X-gal OD620, 72 h. inhibition, % at 10 µM. 280,000 tested, 0.61% active; in the data active = inhibition mostly above about 24%, no sharp cut-off; inactive = mostly below about 32%
NALP3 yeast inh = blocks the NALP3 inflammasome reconstituted in yeast; Yeast reconstituted NLRP3/ASC/caspase-1, beta-gal luminescence, 24 h; inhibition, % at 10 µM; 330,000 tested, 0.39% active; AID 2825;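 active = inhibition of 50% or more; inactive = inhibition below 50%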
tim23-1 inh = tim23-1 yeast growth inhibition | S. cerevisiae tim23-1 growth, BacTiter-Glo luminescence, 24 h | 330,000 tested, 1.3% active | AID 463212 | inhibition, % at 20 µM;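 active = growth inhibition of the mutant yeast at or above 50%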;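 note: temperature-sensitive mutant grown at 25 °C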
tim10-1 conf = tim10-1 yeast growth inhibition, confirmed | shares compounds with tim10-1 inh | S. cerevisiae tim10-1 ts strain growth, BacTiter-Glo, 24 h | inhibition, % at 20 µM | 7,400 tested, 56% active | AID 463213;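 active = inhibition of yeast growth at or above a set limit in either of two repeat tests at 20 µM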;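 note: tim10-1 mutant grown at permissive 25 °C to find synthetic lethal compounds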
TIM10 conf = TIM10 yeast growth inhibition, confirmed; S. cerevisiae tim10 strain growth, BacTiter-Glo luminescence, 24 h; 4,600 tested, 63% active; inhibition, % at 10 µM; shares compounds with TIM10 inh;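 active = inhibition of yeast growth at or above a set limit in either of two replicates at 10 µM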; note: this counterscreen used the strain with wild-type TIM10
Large screens that a line does not name were inactive (follow-up assays come after a bar, where shown). Most compounds without a hit are left out; they make up all but 4% or so of the library.

Fc1cccc(CSc2ccc3nnc(-c4ccccn4)n3n2)c1	none
COc1ccc(N(C(=O)c2ccccc2OC)C2C=CS(=O)(=O)C2)c(OC)c1 (stereo not given)	none
Cn1c(-c2ccsc2)c(-c2cccs2)c2cc(Br)ccc21	none (no result: NALP1 inh)
O=C(Nc1ccc(Cl)c(Cl)c1)OCc1cccnc1	tim10-1 inh 50, TIM10 inh 44 | tim10-1 conf 47 | TIM10 conf 30
O=C(Nc1ccc(F)cc1)c1cccc2c1C(=O)N(Cc1ccccn1)C2	tim10-1 inh 68.0, TIM10 inh 43.8 | tim10-1 conf 65.1 | TIM10 conf inactive
COc1ccccc1CNCC(O)(c1ccc(Cl)cc1)c1ccc(Cl)cc1	tim10-1 inh 46, TIM10 inh 52 | tim10-1 conf inactive | TIM10 conf 44
CCCc1ccc(OC(=O)c2ccc(O)cc2Cl)cc1	tim10-1 inh 51, TIM10 inh 41 | tim10-1 conf 38 | TIM10 conf 45
COc1ccc2nc(NC(=O)Cc3cccs3)sc2c1	none
CCCCCCCNC(=O)C1(CC2CC(c3ccc(Cl)cc3)=NO2)CCN(C(=O)C2(C)CC2)CC1 (stereo not given)	none
Cc1cc(NC(=O)c2cccs2)n(-c2nc3ccccc3[nH]2)n1	none
COc1ccccc1C1C(C(C)=O)=C(O)C(=O)N1c1ccc(O)cc1 (stereo not given)	none
COCC(=O)OCC(=O)N1N=C(c2ccc(Cl)cc2)CC1c1ccco1 (stereo not given)	none
CCCCNC(=S)NNC(=O)c1cc(-c2ccncc2)nc2ccccc12	none
CCCC(C)c1oc(=O)cc(O)c1C (stereo not given)	none (no result: NALP1 inh, NALP3 yeast inh)
C=CCNC(=S)NNC(=O)c1cc(-c2cccnc2)nc2ccccc12	none
CC(C1CC1)N(Cc1ccccc1)C(=S)Nc1ccccc1 (stereo not given)	tim10-1 inh 42.4, TIM10 inh 41.8 | tim10-1 conf inactive | TIM10 conf 39.8
Cc1cc(C)c(S(=O)(=O)NCC(=O)NCc2ccco2)c(C)c1	none
CCc1cccc2sc(N3CCN(C(=O)c4ccc([N+](=O)[O-])o4)CC3)nc12	tim10-1 inh 79, TIM10 inh 58 (no result: NALP1 inh) | tim10-1 conf 74 | TIM10 conf 89
CCOc1cc(-c2noc(N)c2C#N)cc(OCC)c1OCC	tim10-1 inh 68, TIM10 inh 67 | tim10-1 conf 61 | TIM10 conf 58
O=C(CNc1cccc(C(F)(F)F)c1)N/N=C/c1cccc(Br)c1	tim10-1 inh 44, TIM10 inh 49 | tim10-1 conf inactive | TIM10 conf inactive
COc1ccc(/C(N)=N/OC(=O)C2CCCCC2)cc1	tim10-1 inh 50.6 | tim10-1 conf 31.4
O=C(COc1ccccc1)NC(=S)N1CCc2ccccc21	tim10-1 inh 43, TIM10 inh 41 | tim10-1 conf inactive | TIM10 conf inactive
COc1ccc(/C=C/C(=O)C23CC4CC(CC(C4)C2)C3)cc1CN1CCOCC1	tim10-1 inh 46, TIM10 inh 46 | tim10-1 conf 38 | TIM10 conf 36
CN(C)CCCN(C(=O)C1COc2ccccc2O1)c1nc2cc3c(cc2s1)OCO3 (stereo not given)	tim10-1 inh 55.9, TIM10 inh 55.0 | tim10-1 conf 48.6 | TIM10 conf 44.0
S=C(NCCSCc1ccc(Cl)cc1Cl)Nc1ccccc1	tim10-1 inh 47.6, TIM10 inh 59.3 | tim10-1 conf 45.2 | TIM10 conf 52.9
CCC(=O)Nc1nc2c(OC)ccc(OC)c2s1	none
O=C(CCl)c1ccc2c(c1)CCN2C(=O)C1CCCCC1	tim10-1 inh 62, TIM10 inh 76 | tim10-1 conf 36 | TIM10 conf 65
Cc1cc2ncn(-c3ncnc4sc5c(c34)CCC(C)C5)c2cc1C (stereo not given)	tim10-1 inh 49.9, TIM10 inh 52.2 | tim10-1 conf 44.8 | TIM10 conf 45.3
CCOCCCNC(=O)c1ccc(OC(C)=O)cc1	none
CCc1ccc(-c2csc(NC(=O)COC(=O)CCc3nc4ccccc4s3)n2)cc1	none
COc1ccc(C)cc1NC(=O)c1cc(S(=O)(=O)N2CCCCC2)ccc1N1CCOCC1	none (no result: NALP1 inh)
Cc1cc(C(=O)O)c2ccccc2n1	none
COC(=O)CC1C(=O)NCCN1C(=O)CSc1nc2ccccc2o1 (stereo not given)	none
O=[N+]([O-])c1cccnc1SCc1ccccc1	none
O=C(NCc1ccccc1Cl)c1nnc(CS(=O)(=O)c2ccccc2)o1	none
COc1ccc(S(=O)(=O)n2nc(OC(=O)c3cccs3)cc2N)cc1	tim10-1 inh 45, TIM10 inh 44 | tim10-1 conf 31 | TIM10 conf 52
O=C(NCCN1CCOCC1)c1cccc(S(=O)(=O)NCc2ccccc2)c1	none (no result: NALP1 inh)
Cc1cc(NCc2ccccc2)nc(-c2ccccc2O)n1	tim10-1 inh 64.3, TIM10 inh 66.5 | tim10-1 conf 49.0 | TIM10 conf 46.2
C/C(=N\N=c1/sc2ccccc2n1C)c1ccccn1	tim10-1 inh 43.4, TIM10 inh 43.2 | tim10-1 conf 34.6 | TIM10 conf inactive
COc1ccc(C(=O)Nc2ccccc2C(=O)Nc2ccccn2)cc1	tim10-1 inh 43 | tim10-1 conf inactive
CC12CCC(C(=O)Nc3nc4ccc(Br)cc4s3)(OC1=O)C2(C)C (stereo not given)	tim10-1 inh 50.5, TIM10 inh 47.8 | tim10-1 conf 42.2 | TIM10 conf 31.8
Cc1cc(Sc2nc(N)ncc2[N+](=O)[O-])ncn1	tim10-1 inh 51.4, TIM10 inh 48.7 | tim10-1 conf 47.9 | TIM10 conf 31.9
O=C(Nc1nc2ccc(F)cc2s1)c1cccc(S(=O)(=O)N2CCc3ccccc32)c1	tim10-1 inh 40.3, TIM10 inh 50.0 | tim10-1 conf inactive | TIM10 conf inactive
Cn1c(CN2CCN(c3ccc(Cl)cc3)CC2)nc2ccccc21	none
O=C(Oc1c(CN2CCOCC2)cc(Cl)c2cccnc12)c1ccccc1Cl	none
COc1cc(C(=O)/C=C/c2cccnc2)c([N+](=O)[O-])cc1OC	tim10-1 inh 42.0, TIM10 inh 41.2 (no result: NALP1 inh) | tim10-1 conf 39.0 | TIM10 conf 32.8
OC(CNCC(c1ccc(Cl)cc1Cl)c1c[nH]c2ccccc12)c1ccccc1 (stereo not given)	tim10-1 inh 54, TIM10 inh 59 | tim10-1 conf inactive | TIM10 conf 61
CSc1ccc(S(=O)(=O)NCc2ccc(Cl)cc2Cl)cc1	tim10-1 inh 46.9, TIM10 inh 45.9 | tim10-1 conf 39.1 | TIM10 conf 39.5
